This is an account of results in PubChem BioAssay (EPA / NIEHS).

Several values for one entry are separate records, joined by “and”; a condition that tells them apart may be missing. Equal values may be shown once. Results filed as inconclusive are left out. Where a structure was tested more than once in an assay, its records may differ in their call. Activity calls are given as the source filed them. The calls were made as follows, unless noted: active = hit-call score of the fitted dose curve at least 0.9, where 1 is the maximum; inactive = score below 0.9.

Read-out in one assay: CD40, CD40 (gene 958)
In words: BSK_IMphg_CD40: BioMAP Diversity Plus: IMphg Assay for CD40 Biomarker Activity (AID 2284288). The following applies: primary human endothelial cells with macrophages. Put shortly:
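Venular endothelial cells co-cultured with macrophages (human primary), CD40 measured by ELISA 24 h after dosing. Positive-direction fit vs DMSO baseline; cytotoxicity tracked by SRB total-protein staining in parallel cultures.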

Read-out in assay [1]: TIMP metallopeptidase inhibitor 2 (TIMP2), TIMP2 (gene 7077)
In words: BSK_hDFCGF_TIMP2: BioMAP Diversity Plus: hDFCGF Assay for TIMP metallopeptidase inhibitor 2 (TIMP2) Biomarker Activity (AID 2284289). The following applies: primary human foreskin fibroblasts. In short, it runs like this: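 Primary human foreskin fibroblasts in the hDFCGF system, dosed for 24 h; TIMP-2 level measured by ELISA, fitted in the positive direction against DMSO; cytotoxicity checked in parallel by sulforhodamine B total protein staining.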

Read-out in assay [2]: Interleukin-1 alpha (IL1a), IL1A (gene 3552)
In words: BSK_IMphg_IL1a: BioMAP Diversity Plus: IMphg Assay for Interleukin-1 alpha (IL1a) Biomarker Activity (AID 2284290). Particulars: primary human endothelial cells with macrophages. Put shortly: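 Human venular endothelial cells co-cultured with macrophages, IMphg system. IL-1α is measured by ELISA 24 h after dosing and fitted in the positive direction against DMSO. Cytotoxicity is assessed by SRB staining of parallel cultures.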

Read-out in assay [3]: E-selectin (Homo sapiens) (UniProt P16581)
As to the kind of experiment: BSK_IMphg_ESelectin: BioMAP Diversity Plus: IMphg Assay for Eselectin Biomarker Activity (AID 2284291). Particulars: primary human endothelial cells with macrophages. In short, it runs like this: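 Human venular endothelial cell–macrophage co-culture, E-selectin measured by ELISA 24 h after chemical dosing. Signal fitted in the positive direction against DMSO as negative control and baseline.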

A short description of assay [4]: BSK_IMphg_SRB: Viability Assessment in the BioMAP Diversity Plus: IMphg Assay (AID 2284292).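 Also: measured one day after compound addition.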 The following applies: primary human endothelial cells with macrophages. In short, it runs like this:
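Human venular endothelial cells with macrophages, 24 h after chemical dosing; total protein by 0.1% SRB staining after 10% TCA fixation, read at 560 nm. Positive-direction fitting versus DMSO baseline.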

Read-out in assay [5]: Macrophage colony-stimulating factor (MCSF), CSF1 (gene 1435)
In words: BSK_IMphg_MCSF: BioMAP Diversity Plus: IMphg Assay for Macrophage colony-stimulating factor (MCSF) Biomarker Activity (AID 2284293). The following applies: primary human endothelial cells with macrophages. In short, it runs like this: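 Co-culture of human venular endothelial cells and macrophages, 24 hours of chemical exposure. M-CSF quantified by ELISA, with parallel SRB total-protein staining for cytotoxicity; activity fitted relative to DMSO.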

Read-out in assay [6]: Interleukin-10 (IL10), IL10 (gene 3586)
In words: BSK_IMphg_IL10: BioMAP Diversity Plus: IMphg Assay for Interleukin-10 (IL10) Biomarker Activity (AID 2284294). Particulars: primary human endothelial cells with macrophages. Put shortly: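 Human venular endothelial cells cocultured with macrophages, dosed 24 h; IL-10 measured by ELISA, activity relative to DMSO. Cytotoxicity assessed in parallel cultures by sulforhodamine B total-protein staining.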

A short description of assay [7]: BSK_IMphg_SRB.Mphg: Macrophage Viability Assessment in the BioMAP Diversity Plus: IMphg Assay (AID 2284295). The following applies: primary human endothelial cells with macrophages. Put shortly:
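Venular endothelial cells co-cultured with macrophages, read 24 h after dosing. Total protein measured by 0.1% SRB staining after 10% TCA fixation, absorbance at 560 nm. Fitted in positive direction against DMSO baseline.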

Read-out in assay [8]: Thrombomodulin, THBD (gene 7056)
As to the kind of experiment: BSK_LPS_Thrombomodulin: BioMAP Diversity Plus: LPS Assay for Thrombomodulin Biomarker Activity (AID 2284296). Particulars: primary human HUVEC with PBMC. In short, it runs like this:
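Human umbilical vein endothelial cells co-cultured with PBMC and stimulated with LPS; cell-surface thrombomodulin measured by ELISA 24 hours after compound. Gain or loss versus DMSO; cytotoxicity checked by SRB staining in parallel cultures.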

Read-out in the next assay: CD69, CD69 (gene 969)
In words: BSK_LPS_CD69: BioMAP Diversity Plus: LPS Assay for CD69 Biomarker Activity (AID 2284303). The following applies: primary human HUVEC with PBMC. In short, it runs like this:
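Human umbilical vein endothelial cells co-cultured with PBMC under LPS stimulation, chemical exposure 24 h; cell-surface CD69 measured by ELISA and fitted in the positive direction versus DMSO.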

Assay [9] can be described thus: Tanguay_ZF_120hpf_MO24: Oregon State University Tanguay Lab 24 Hour Post-fertilization zebrafish Assay for Mortality (AID 2284389). Put shortly: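 Dechorionated wild-type zebrafish embryos, 1 per well, statically exposed from 6 hpf at 28C, 0.64% DMSO final. Mortality scored as binary present/absent at 24 hpf by brightfield microscopy, relative to DMSO.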
Assay [10] in a line: CCTE_Mundy_HCI_iCellGluta_NOG_NeuriteLength: CCTE's Neurite Outgrowth Assay in iCellGluta cells for Neurite Length, Mundy Lab (AID 2284318; active = hit-call score of the fitted dose curve at least 0.9, where 1 is the maximum). Put shortly:
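Automated high-content imaging of betaIII-tubulin (Alexa Fluor-488) and Hoechst-stained cells gave neurite length, normalized to the DMSO baseline.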

The test system of the next assay is TTR (gene 7276). As to the kind of experiment: CCTE_GLTED_hTTR_0.5uM: CCTE's human Transthyretin (hTTR) Inhibition Assay, with 0.5uM TTR, Great Lakes Toxicology and Ecology Division (GLTED) Lab (AID 2284320). In short, it runs like this: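 Cell-free displacement assay in which human TTR at 0.5 uM was incubated with test chemical for 2 h. Displacement of the ANSA probe was read by fluorescence at 380 nm excitation/475 nm emission. Loss of signal was fitted in the positive direction versus DMSO.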

A short description of assay [11]: CCTE_Mundy_HCI_iCellGluta_NOG_NeuronCount: CCTE's Neurite Outgrowth Assay in iCellGluta cells for Neuron Count, Mundy Lab (AID 2284340; active = hit-call score of the fitted dose curve at least 0.9, where 1 is the maximum;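 also: cells fixed about 48 h after compound addition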). Put shortly: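 Neuron count read by automated high-content imaging of Hoechst 33342 and betaIII-tubulin/Alexa Fluor-488 labelling in human iPSC glutamatergic neurons. Activity fitted relative to DMSO.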
Assay [12] can be described thus: CCTE_Mundy_HCI_iCellGluta_NOG_NeuriteCount: CCTE's Neurite Outgrowth Assay in iCellGluta cells for Neurite Count, Mundy Lab (AID 2284342; active = hit-call score of the fitted dose curve at least 0.9, where 1 is the maximum;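 also: chemical exposure about 48 hours starting 2 hours after plating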).
A further assay deals with SERPINA7 (gene 6906). In words: CCTE_GLTED_hTBG: CCTE's human Thyroxine-binding Globulin (TBG) Inhibition Assay, Great Lakes Toxicology and Ecology Division (GLTED) Lab (AID 2284343; active = hit-call score of the fitted dose curve at least 0.9, where 1 is the maximum;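 also: active chemicals lower fluorescence versus DMSO baseline by displacing probe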). In short, it runs like this:
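Human TBG incubated 2 h with test chemical; displacement of ANSA probe read by fluorescence, 380 nm excitation/475 nm emission. Loss of signal relative to DMSO.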

Chain of E-selectin (Homo sapiens) (P16581 whole entry, looked up): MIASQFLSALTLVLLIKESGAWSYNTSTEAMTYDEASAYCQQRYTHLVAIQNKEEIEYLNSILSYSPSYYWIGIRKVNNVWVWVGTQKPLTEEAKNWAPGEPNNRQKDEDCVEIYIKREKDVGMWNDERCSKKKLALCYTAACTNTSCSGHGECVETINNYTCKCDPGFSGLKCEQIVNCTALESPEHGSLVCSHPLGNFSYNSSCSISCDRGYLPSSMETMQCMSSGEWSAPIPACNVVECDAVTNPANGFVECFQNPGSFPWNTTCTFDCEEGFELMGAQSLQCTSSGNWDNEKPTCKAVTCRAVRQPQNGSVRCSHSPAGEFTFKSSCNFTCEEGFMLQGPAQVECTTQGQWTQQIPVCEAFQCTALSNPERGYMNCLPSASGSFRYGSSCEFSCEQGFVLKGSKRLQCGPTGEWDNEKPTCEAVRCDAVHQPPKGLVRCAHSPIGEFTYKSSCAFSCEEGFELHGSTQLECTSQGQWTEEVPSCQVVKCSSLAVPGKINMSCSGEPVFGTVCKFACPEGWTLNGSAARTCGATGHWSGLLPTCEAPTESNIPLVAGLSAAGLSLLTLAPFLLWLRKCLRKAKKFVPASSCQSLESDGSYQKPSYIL

Turning to `O=C(O)C(F)(F)C(F)(F)C(F)(F)C(=O)O`, the AC50 with CD40, CD40 (gene 958) is 43.1 µM (active). Further, the outcome with CD40, CD40 (gene 958) was “inactive”; in assay [1] it was “inactive”; in assay [2], “inactive”; in assay [3], “inactive”; in assay [4] it was “inactive”; in assay [5], “inactive”. Moreover, the outcome in assay [6] was “inactive”; in assay [7], “inactive”; in assay [8], “inactive”; with CD69, CD69 (gene 969), “inactive”; in assay [9], “inactive”.

As for `O=C(O)C(F)(F)C(F)(F)C(F)(F)OC(F)(F)F`, the outcome is “inactive” with CD40, CD40 (gene 958); “inactive” in assay [1]; “inactive” in assay [2]; “inactive” in assay [3]; “inactive” in [4]; “inactive” in assay [5]. Also, the outcome in assay [6] is “inactive”; in [7] it was “inactive”; in assay [8] it was “inactive”; with CD69, CD69 (gene 969), “inactive”; in assay [10], “inactive”; in assay [11], “inactive”. The outcome in [12] and in assay [9] was inactive. For the same molecule, in the assay on TTR (gene 7276), the AC50 is 4.54 µM (active).

In the case of `C=C(C)C(=O)OCC(F)(F)C(F)(F)C(F)(F)C(F)F`, the outcome was “inactive” with CD40, CD40 (gene 958); “inactive” in assay [1]; “inactive” in assay [2]; “inactive” in assay [3]; “inactive” in assay [4]; “inactive” in assay [5]. Also, the outcome in assay [6] was “inactive”; in assay [7] it was “inactive”; in [8] it was “inactive”; with CD69, CD69 (gene 969) it was “inactive”. For the same molecule, the AC50 with TTR (gene 7276) was 19 µM (active).

For `NCC(F)(F)C(F)(F)C(F)(F)C(F)(F)C(F)(F)C(F)(F)F`, the outcome in the assay with CD40, CD40 (gene 958) was “inactive”; in assay [1] it was “inactive”; in assay [2], “inactive”; in assay [3], “inactive”; in assay [4], “inactive”; in assay [5] it was “inactive”. In addition, the outcome in [6] is “inactive”; in assay [7] it was “inactive”; in assay [8], “inactive”; with CD69, CD69 (gene 969), “inactive”.

`OCCCC(F)(F)C(F)(F)C(F)(F)C(F)(F)C(F)(F)C(F)(F)C(F)(F)C(F)(F)F`: the AC50 was 10.1 µM (active) and 10.9 µM (active) in the assay with CD40, CD40 (gene 958); 19 µM (active) and 14.6 µM (active) in assay [1]; 47.7 µM (active) and 51 µM (active) in [2]; 14.3 µM (active) and 11.4 µM (active) in assay [3]; 47.2 µM (active) and 31 µM (active) in assay [4]; 44.4 µM (active) and 42.1 µM (active) in assay [5]. Moreover, the AC50 was 40.8 µM (active) and 32.2 µM (active) in [6]; 16.7 µM (active) and 30 µM (active) in assay [7]; 52.8 µM (active) and 52.3 µM (active) in [8]; 22.1 µM (active) and 43.1 µM (active) with CD69, CD69 (gene 969). The result in [10], in [11], in [12] and in assay [9] was inactive.

As to `O=C(F)C1(F)C(F)(F)C(F)(F)C(F)(F)C(F)(F)C1(F)F`, the outcome is “inactive” in the assay with CD40, CD40 (gene 958); “inactive” in assay [1]; “inactive” in assay [2]; “inactive” in [3]; “inactive” in assay [4]; “inactive” in [5]. Also, the outcome in assay [6] is “inactive”; in [7] it was “inactive”; in assay [8] it was “inactive”; in the assay with CD69, CD69 (gene 969), “inactive”; in assay [10], “inactive”; in [11] it was “inactive”. The molecule was classed as inactive in assay [12] and in [9]. Further, the concentration at half-maximal activity (AC50) in the assay on TTR (gene 7276) is 32.9 µM (active).

Take `O=C(O)C(F)(F)C(F)(F)C(F)(F)C(F)(F)C(F)(F)C(F)(F)C(F)F`: the outcome in the assay with CD40, CD40 (gene 958) is “inactive”; in [1], “inactive”; in [2], “inactive”; in assay [3], “inactive”; in assay [4], “inactive”; in [5], “inactive”. Moreover, the outcome in assay [6] was “inactive”; in assay [7], “inactive”; in [8], “inactive”; with CD69, CD69 (gene 969), “inactive”. The values for the AC50 (in [1]; in the assay with TTR (gene 7276); in the assay with SERPINA7 (gene 6906)) were 957 nM (active), 0.275 µM (active) and 26.5 µM (active), respectively.

Usually AC50 stands for the midpoint of the concentration-response curve, whichever way the signal moves.
